Laboratory results as given in PubChem BioAssay (NCATS).
Records with an inconclusive call do not appear. Calls of active or inactive are those of the source. Unless noted, calls follow the shape of the dose curve; as a rule, active = well fitted curve in the direction sought with a large enough effect; inconclusive = small, poorly fitted or top-dose-only effect, or another doubt; inactive = no such curve, though single readings can be large; an effect the other way counts as inactive or inconclusive.

Experiments:
[1] = qHTS for Inhibitors of Plasmodium falciparum (7G8) proliferation (AID 504316);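 also: 0% = DMSO vehicle and -100% = 0.29 µM artemisinin full kill; nearly all actives have a fitted effect of over 65% in size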
Method in brief: (§1)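 Erythrocytes infected with P. falciparum line (0.3% parasitemia, 2.5% hematocrit final) incubated with compounds 72 h at 37 °C, 5% CO2; SYBR Green lysis buffer added, fluorescence read next day. Normalized to 0.29 uM artemisinin and DMSO.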

[2] = qHTS for Inhibitors of Plasmodium falciparum (DD2) proliferation (AID 504314);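 also: parasite DNA measured by SYBR Green fluorescence after red cell lysis; plate controls were DMSO vehicle for no effect and artemisinin wells for full effect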
Method in brief: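 Fluorescence read-out (ex 485/em 535 nm) of SYBR Green-stained parasite DNA quantifies intraerythrocytic growth. Cultures at 0.3% parasitemia and 2.5% hematocrit were treated for 72 h; data normalized to DMSO and 0.29 uM artemisinin wells.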

[3] = qHTS for Inhibitors of Plasmodium falciparum (GB4) proliferation (AID 504315);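 also: 0% = DMSO vehicle and -100% = 0.29 µM artemisinin control; nearly all actives have a fitted effect of over 50% in size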
Method in brief: as §1

[4] = qHTS for Inhibitors of Plasmodium falciparum (HB3) proliferation (AID 504318);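 also: 0% = DMSO vehicle and -100% = artemisinin control; nearly all actives have a fitted effect of over 60% in size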
Method in brief: as §1

[5] = target: Glucocorticoid receptor (Homo sapiens) (UniProt P04150); assay: GR-GFP Redistribution (AID 450;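 active = compounds whose dose series gives a full or clear partial fitted curve of increased nuclear translocation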; also: potency is read from the fitted curve at half-maximal effect); settings: U2OS GR-GFP nuclear translocation, laser cytometry, 2 h
[6] = target: Glucocorticoid receptor (Homo sapiens) (UniProt P04150); assay: GR-EFC Redistribution (AID 451; calls by dose curve; also: potency is read from the fitted curve at half-maximal effect); settings: CHO-K1 GR-EFC translocation, beta-gal luminescence, 2 h
Method in brief: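 CHO-K1 cells stably expressing nuclear-localized β-gal enzyme acceptor and GR fused C-terminally to the enzyme donor fragment; ligand-driven nuclear translocation restores β-gal by complementation. Compounds titrated up to 46 uM final, 2 h at 37 °C; luminescence read.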

[7] = target: Mitogen-activated protein kinase 10 (Mus musculus) (UniProt Q61831); assay: JNK3 AlphaScreen Assay (AID 530; active = well fitted curve in either direction with a large enough effect, not every such curve was filed as active;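 also: kinase came from lysate of stimulated human HepG2 cells; signal reports phosphorylation of biotinylated GST-cJun 1-79 at Ser73 with 10 µM ATP; % is scaled to controls: 0 for no effect and ±100 for the full control effect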)
Method in brief: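 Inhibitors reduce antibody binding to phosphorylated biotin-cJun, lowering AlphaScreen luminescence. Lysates from HepG2 cells pre-activated by IL-1beta plus TNF-alpha supplied JNK3; compounds were titrated.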

[8] = target: Ubiquitin carboxyl-terminal hydrolase 1 (Homo sapiens) (UniProt O94782); assay: Inhibitors of USP1/UAF1: Pilot qHTS (AID 504865);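 also: rhodamine fluorescence freed from ubiquitin-rhodamine substrate followed over time; top concentration of the series differs between compounds; % is scaled to controls: 0 for no effect and ±100 for the full control effect; nearly all actives have a fitted effect of over 35% in size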
Method in brief: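 Kinetic fluorescence assay: 1nM USP1/UAF1, 15 min compound preincubation, then 150nM Ub-Rho; 480/540 nm.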

[9] = Primary qHTS for small molecule stabilizers of the endoplasmic reticulum resident proteome: Secreted ER Calcium Modulated Protein (SERCaMP) assay (AID 1508630); also: % is scaled to controls: 0 for no effect and ±100 for the full control effect
Method in brief: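 GLuc-SERCaMP-expressing SH-SY5Y cells, pretreated 16 h with compound, are challenged with thapsigargin to empty ER calcium stores; after 4 h, coelenterazine is added directly to the medium and luminescence is imaged.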

[10] = target: Cytochrome P450 1A2 (Homo sapiens) (UniProt P05177); assay: p450-cyp1a2 (AID 410; calls by dose curve; also: potency is read from the fitted curve at half-maximal effect)
Method in brief: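 Luminescent readout of luciferin formed from Luciferin-ME by human CYP1A2; data normalized against complete inhibition by 57 uM furafylline. Enzyme 20nM, substrate 100uM at Km, 100mM KPO4 buffer, 60 min reaction at room temperature.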

[11] = target: Cytochrome P450 2C9 (Homo sapiens) (UniProt P11712); assay: qHTS Assay for Inhibitors and Substrates of Cytochrome P450 2C9 (AID 883); also: potency is read from the fitted curve at half-maximal effect; nearly all actives have a fitted effect of over 60% in size
Method in brief: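 CYP2C9 deoxyluciferin hydroxylation, 37C, 60 min with NADPH regeneration; 10nM enzyme, 100uM Luciferin-H (KM). Glo detection reagent stopped reaction; luminescence normalized to sulphaphenazole (57uM) full inhibition.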

[12] = target: Cytochrome P450 2D6 (Homo sapiens) (UniProt P10635); assay: qHTS Assay for Inhibitors and Substrates of Cytochrome P450 2D6 (AID 891); also: potency is read from the fitted curve at half-maximal effect; nearly all actives have a fitted effect of over 60% in size
Method in brief: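 Human CYP2D6 (5 nM) with 30 uM Luciferin-ME EGE (at Km) in 100 mM KPO4, compound preincubated 10 min, then NADPH regeneration system for 60 min at room temperature. Luciferin read by luminescence; normalized to 1.43 uM quinidine.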

[13] = target: DNA dC->dU-editing enzyme APOBEC-3G (Homo sapiens) (UniProt Q9HC16); assay: qHTS for inhibitors of Vif-A3G interactions: Validation (AID 588379); also: 0% is about no effect
Method in brief: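 HeLa cells stably expressing Vif and A3G-eYFP, 700 cells/well, incubated overnight at 37 deg C, then exposed to compound overnight at 37 deg C. Inhibition of Vif-mediated degradation read as increased yellow fluorescence (Ex 488/Em 500-530) by laser-scanning cytometry.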

[14] = target: Rap guanine nucleotide exchange factor 3 (Homo sapiens) (UniProt O95398); assay: Confirmatory qHTS for antagonist of cAMP-regulated guanine nucleotide exchange factor 3 (EPAC1) (AID 1645880);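 also: plate controls were DMSO only for no effect and full effect of the ATA control for full effect; nearly all actives have a fitted effect of over 55% in size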
Method in brief: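 Nucleotide exchange uses 100 nM EPAC1, 250 nM RAP1B-BODIPY-GDP and 50 uM GDP, with compounds in a concentration-titration series. After 5 min at room temperature, fluorescence (480 nm ex/540 nm em) is read every 5 min for 30 min. Data are normalized to control ATA and DMSO.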

[15] = target: Rap guanine nucleotide exchange factor 3 (Homo sapiens) (UniProt O95398); assay: Confirmatory qHTS for agonist of cAMP-regulated guanine nucleotide exchange factor 3 (EPAC1) (AID 1645881);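 also: EPAC1 catalysed release of BODIPY-GDP from Rap1B seen as fluorescence loss; 100% = effect of cAMP agonist control; nearly all actives have a fitted effect of over 75% in size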
[16] = target: Rap guanine nucleotide exchange factor 4 (Homo sapiens) (UniProt Q8WZA2); assay: Confirmatory qHTS for antagonist of cAMP-regulated guanine nucleotide exchange factor 4 (EPAC2) (AID 1645885); also: % is scaled to controls: 0 for no effect and ±100 for the full control effect; nearly all actives have a fitted effect of over 25% in size
[17] = qHTS Assay for Identifying Gametocytocidal Compounds (AID 743244);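 also: % is scaled to controls: 0 for no effect and ±100 for the full control effect; actives lower the fluorescent signal which means gametocytes are killed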; settings: P. falciparum 3D7 stage III-V gametocytes, alamarBlue, 72 h; max response: hits give low values
Method in brief: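 A resazurin-based viability read-out was applied to mature P. falciparum gametocytes: 72 h compound treatment, then 24 h dye incubation, with falling fluorescence signalling gametocytocidal effect.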

[18] = NFAT Signaling Pathway (AID 444; active = well fitted curve in either direction with a large enough effect, not every such curve was filed as active;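 also: carbachol stimulus at about its EC50 of 1 µM final; % is scaled to controls: 0 for no effect and ±100 for the full control effect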); settings: Jurkat NFAT-bla M1, carbachol, beta-lactamase ratio, 5 h; at 17.2 µM (top of the series)
Method in brief: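 Jurkat cells carrying an NFAT-driven β-lactamase reporter and co-transfected muscarinic M1 receptor were treated with compound plus carbachol (1 uM final, an EC50 level) for 5 h at 37 °C. CCF4 loading followed for 1 h at RT; 460/530 nm ratio gave %activity.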

Sequence of Glucocorticoid receptor (Homo sapiens) (P04150 whole entry, looked up, the tested form may be a part): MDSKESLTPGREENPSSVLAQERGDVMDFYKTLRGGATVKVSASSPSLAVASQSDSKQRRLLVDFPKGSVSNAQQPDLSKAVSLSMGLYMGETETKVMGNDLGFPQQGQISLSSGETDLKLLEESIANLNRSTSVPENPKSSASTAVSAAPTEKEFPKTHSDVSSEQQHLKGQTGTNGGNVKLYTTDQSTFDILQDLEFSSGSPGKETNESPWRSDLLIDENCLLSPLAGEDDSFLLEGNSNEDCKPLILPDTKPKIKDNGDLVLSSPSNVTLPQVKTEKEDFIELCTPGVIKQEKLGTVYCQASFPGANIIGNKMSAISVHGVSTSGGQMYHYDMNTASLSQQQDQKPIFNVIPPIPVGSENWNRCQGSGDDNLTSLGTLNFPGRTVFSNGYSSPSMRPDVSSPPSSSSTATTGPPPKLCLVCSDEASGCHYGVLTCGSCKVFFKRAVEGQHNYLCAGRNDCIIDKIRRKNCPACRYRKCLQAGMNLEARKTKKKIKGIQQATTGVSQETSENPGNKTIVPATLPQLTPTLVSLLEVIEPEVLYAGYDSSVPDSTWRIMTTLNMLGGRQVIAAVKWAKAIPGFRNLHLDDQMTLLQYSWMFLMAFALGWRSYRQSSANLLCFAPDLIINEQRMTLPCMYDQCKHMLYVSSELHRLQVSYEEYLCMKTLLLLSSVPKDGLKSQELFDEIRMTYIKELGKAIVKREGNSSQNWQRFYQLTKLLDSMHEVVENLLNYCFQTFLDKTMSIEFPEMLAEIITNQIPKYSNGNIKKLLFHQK
Sequence of Rap guanine nucleotide exchange factor 3 (Homo sapiens) (O95398 whole entry, looked up): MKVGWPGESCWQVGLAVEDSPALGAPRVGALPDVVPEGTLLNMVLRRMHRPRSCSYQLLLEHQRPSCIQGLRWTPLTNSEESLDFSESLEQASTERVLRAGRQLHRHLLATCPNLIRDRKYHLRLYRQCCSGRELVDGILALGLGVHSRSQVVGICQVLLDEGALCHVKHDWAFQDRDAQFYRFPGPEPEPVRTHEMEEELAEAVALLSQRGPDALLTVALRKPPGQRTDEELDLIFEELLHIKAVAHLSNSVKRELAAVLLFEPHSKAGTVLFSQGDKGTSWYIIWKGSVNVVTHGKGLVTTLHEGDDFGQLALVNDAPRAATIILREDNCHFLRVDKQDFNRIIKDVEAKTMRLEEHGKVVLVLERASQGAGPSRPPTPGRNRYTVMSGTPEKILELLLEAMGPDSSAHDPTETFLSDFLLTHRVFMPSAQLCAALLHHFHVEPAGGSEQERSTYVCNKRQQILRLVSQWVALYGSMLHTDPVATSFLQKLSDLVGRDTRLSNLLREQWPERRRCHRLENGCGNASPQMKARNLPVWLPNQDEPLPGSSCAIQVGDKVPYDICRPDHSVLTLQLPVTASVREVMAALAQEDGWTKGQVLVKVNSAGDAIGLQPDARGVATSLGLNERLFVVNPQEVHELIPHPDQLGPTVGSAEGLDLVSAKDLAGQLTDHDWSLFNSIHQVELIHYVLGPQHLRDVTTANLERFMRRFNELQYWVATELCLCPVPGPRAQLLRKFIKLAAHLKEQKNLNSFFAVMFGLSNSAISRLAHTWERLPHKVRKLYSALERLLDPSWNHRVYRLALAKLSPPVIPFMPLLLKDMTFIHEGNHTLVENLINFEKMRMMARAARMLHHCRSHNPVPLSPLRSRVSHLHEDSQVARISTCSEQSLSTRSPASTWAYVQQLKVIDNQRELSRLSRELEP
Sequence of Ubiquitin carboxyl-terminal hydrolase 1 (Homo sapiens) (O94782 whole entry, looked up): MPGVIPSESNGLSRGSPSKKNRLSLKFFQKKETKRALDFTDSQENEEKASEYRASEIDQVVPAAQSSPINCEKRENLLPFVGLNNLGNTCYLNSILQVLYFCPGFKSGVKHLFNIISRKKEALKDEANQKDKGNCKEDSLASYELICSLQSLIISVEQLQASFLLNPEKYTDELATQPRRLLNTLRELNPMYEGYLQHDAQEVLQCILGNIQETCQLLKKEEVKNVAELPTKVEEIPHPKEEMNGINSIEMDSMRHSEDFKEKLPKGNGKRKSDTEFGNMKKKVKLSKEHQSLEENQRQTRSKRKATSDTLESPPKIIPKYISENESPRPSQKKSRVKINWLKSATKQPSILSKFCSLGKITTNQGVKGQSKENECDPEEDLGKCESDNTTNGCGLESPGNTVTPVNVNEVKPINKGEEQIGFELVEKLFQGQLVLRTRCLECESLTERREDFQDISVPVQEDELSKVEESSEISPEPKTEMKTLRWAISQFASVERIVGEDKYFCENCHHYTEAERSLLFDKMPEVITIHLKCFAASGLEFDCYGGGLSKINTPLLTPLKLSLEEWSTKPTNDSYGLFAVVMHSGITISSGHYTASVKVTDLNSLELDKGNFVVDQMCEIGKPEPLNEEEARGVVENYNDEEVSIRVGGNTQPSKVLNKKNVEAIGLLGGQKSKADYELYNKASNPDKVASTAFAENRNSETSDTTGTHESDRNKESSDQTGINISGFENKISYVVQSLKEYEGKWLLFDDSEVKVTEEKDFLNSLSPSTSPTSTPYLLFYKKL
Sequence of Cytochrome P450 1A2 (Homo sapiens) (P05177 whole entry, looked up): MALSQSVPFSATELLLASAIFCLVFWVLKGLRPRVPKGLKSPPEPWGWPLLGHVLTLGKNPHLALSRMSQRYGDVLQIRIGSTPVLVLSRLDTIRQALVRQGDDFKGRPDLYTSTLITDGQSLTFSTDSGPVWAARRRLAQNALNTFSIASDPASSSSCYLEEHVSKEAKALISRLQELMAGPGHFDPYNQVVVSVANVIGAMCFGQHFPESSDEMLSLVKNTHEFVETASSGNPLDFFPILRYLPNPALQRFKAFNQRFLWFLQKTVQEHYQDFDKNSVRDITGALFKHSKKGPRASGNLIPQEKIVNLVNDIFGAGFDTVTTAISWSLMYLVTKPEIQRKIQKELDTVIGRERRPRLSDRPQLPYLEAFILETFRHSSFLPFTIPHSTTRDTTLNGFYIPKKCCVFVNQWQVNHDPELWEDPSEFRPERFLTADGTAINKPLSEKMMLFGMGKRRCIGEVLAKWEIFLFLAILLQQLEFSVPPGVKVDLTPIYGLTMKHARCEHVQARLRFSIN
Sequence of Cytochrome P450 2D6 (Homo sapiens) (P10635 whole entry, looked up): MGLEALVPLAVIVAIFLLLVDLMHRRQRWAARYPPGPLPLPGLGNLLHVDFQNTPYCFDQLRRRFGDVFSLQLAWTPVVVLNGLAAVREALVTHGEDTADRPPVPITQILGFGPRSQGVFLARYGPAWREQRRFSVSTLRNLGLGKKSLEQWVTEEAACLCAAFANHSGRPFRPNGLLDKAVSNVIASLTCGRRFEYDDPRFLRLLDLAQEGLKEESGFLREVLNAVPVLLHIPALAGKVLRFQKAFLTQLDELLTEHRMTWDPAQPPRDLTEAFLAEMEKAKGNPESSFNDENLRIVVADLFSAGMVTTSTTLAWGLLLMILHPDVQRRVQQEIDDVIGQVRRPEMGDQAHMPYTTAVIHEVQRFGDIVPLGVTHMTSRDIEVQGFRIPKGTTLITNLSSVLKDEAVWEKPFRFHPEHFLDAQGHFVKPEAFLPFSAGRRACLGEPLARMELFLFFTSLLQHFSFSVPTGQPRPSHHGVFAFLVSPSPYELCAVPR
Sequence of Rap guanine nucleotide exchange factor 4 (Homo sapiens) (Q8WZA2 whole entry, looked up): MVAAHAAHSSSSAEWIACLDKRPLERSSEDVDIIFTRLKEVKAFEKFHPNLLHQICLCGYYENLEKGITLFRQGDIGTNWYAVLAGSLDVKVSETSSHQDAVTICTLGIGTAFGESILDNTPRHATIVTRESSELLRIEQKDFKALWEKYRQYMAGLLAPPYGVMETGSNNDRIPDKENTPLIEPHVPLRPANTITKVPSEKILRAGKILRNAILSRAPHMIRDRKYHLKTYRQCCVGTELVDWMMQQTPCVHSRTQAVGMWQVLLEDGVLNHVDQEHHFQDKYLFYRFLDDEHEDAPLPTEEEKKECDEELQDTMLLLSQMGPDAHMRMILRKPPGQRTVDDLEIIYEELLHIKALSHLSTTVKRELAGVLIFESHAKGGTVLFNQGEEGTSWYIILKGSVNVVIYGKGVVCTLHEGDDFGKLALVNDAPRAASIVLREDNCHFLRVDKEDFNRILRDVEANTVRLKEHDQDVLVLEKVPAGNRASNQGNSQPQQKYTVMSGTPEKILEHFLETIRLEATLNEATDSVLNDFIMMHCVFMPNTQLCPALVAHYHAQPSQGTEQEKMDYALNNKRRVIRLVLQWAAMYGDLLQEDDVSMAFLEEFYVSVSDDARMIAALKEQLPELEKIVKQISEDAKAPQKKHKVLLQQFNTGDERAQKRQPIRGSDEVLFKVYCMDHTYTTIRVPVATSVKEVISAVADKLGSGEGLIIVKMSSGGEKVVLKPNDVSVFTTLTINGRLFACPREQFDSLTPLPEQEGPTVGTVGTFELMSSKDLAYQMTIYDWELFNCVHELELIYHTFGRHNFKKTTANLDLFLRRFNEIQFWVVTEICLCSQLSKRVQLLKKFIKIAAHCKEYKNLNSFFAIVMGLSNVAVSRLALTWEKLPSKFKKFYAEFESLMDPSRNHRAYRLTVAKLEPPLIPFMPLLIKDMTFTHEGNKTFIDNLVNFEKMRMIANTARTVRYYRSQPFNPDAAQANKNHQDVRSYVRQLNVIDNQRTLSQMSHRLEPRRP
Sequence of DNA dC->dU-editing enzyme APOBEC-3G (Homo sapiens) (Q9HC16 whole entry, looked up): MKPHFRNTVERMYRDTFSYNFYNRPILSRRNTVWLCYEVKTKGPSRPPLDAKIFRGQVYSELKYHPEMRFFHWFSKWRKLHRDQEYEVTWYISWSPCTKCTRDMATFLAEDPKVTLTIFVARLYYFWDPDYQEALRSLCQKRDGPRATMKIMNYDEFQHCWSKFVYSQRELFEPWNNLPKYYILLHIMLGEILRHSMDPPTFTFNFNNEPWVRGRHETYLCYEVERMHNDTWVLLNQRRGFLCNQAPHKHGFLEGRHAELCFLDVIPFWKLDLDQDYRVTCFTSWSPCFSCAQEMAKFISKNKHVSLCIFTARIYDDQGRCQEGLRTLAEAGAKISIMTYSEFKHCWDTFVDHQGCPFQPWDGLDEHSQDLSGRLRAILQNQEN

COC(=O)C1c2c(n(C)c3ccccc23)[C@H]2[C@@H](C)[C@H](OC)c3ccccc3[C@@H]12 (stereo partly specified)
inactive: outcome [1]

COC(=O)C1=C2CCO[C@@H]2[C@H]2[C@@H](C)[C@H](OC)c3ccccc3[C@H]12
inactive: outcome [2] | outcome [3] | outcome [1] | Potency [4]

O=C1Nc2cc(Cl)c(Cl)cc2N2CCNC[C@H]12
inactive: Potency [5] > 46 µM | Potency [6] > 46 µM | outcome [7] | Potency [8] | Potency [9]

CCC[C@]12CCN3C(=O)N[C@@H](c4ccccc4)[C@](C(=O)OCC)(C1)[C@H]32
inactive: outcome [2] | outcome [3] | outcome [1] | Potency [4]

CC(=O)[C@]12C[C@]3(C)CCCN(C(=O)N[C@@H]1c1ccccc1)C32 (stereo partly specified)
inactive: outcome [2] | outcome [3] | outcome [1] | Potency [4]

C=C1[C@@H]2CCN3C(=O)N[C@@H](c4ccccc4)[C@@]1(C(=O)OCC)C23 (stereo partly specified)
inactive: outcome [2] | outcome [3] | outcome [1] | Potency [4]

COC(=O)C1(C)C2CC(C)C(c3ccccc32)N1C(=O)C(F)(F)F (stereo unspecified)
inactive: outcome [2] | outcome [3] | outcome [1] | Potency [4]

COC(=O)C1=NN=C(C(=O)OC)[C@@]2(C)c3ccccc3NC12 (stereo partly specified)
inactive: outcome [2] | outcome [3] | outcome [1] | Potency [4]

C(=C/c1ccccc1)/CN1CCN(CCOC(c2ccccc2)c2ccccc2)CC1
active: Potency [10] 20 µM | Potency [11] 5.01 µM | Potency [12] 5.01 µM
inactive: Potency [5] > 46 µM | Potency [6] > 46 µM | outcome [7] | Potency [13] | Potency [14] | outcome [15] | Potency [16]

COC(=O)C1=C2CCCO[C@H]2[C@@H]2[C@@H](C)[C@H](OC)c3ccccc3[C@@H]12
inactive: outcome [2] | outcome [3] | outcome [1]

COC(=O)C12CC3=CCC4C(=O)N(c5ccccc5)C(=O)C4C3Cc3ccccc3[C@H]1CNC2=O (stereo partly specified)
inactive: outcome [3] | Potency [4]

CC(=O)[C@@]12C3[C@@H](CCN3C(=O)N[C@H]1c1ccccc1)[C@H]2c1ccccc1 (stereo partly specified)
inactive: outcome [2] | Potency [4]

C#C[C@]1(OC(=O)CCCCCC)CC[C@H]2[C@@H]3CCC4=CC(=O)CC[C@@H]4[C@H]3CC[C@@]21C
inactive: max response [17] -5.44%

CCCC(=O)OCC[N+](C)(C)C
inactive: activity change, negative = inhibition [18] 5.08% | Potency [5] > 20.6 µM | Potency [9]

COC(=O)[C@@]1(C=C2c3ccc(F)cc3[C@@H](OC)[C@@H]2C)[C@@H]2c3ccccc3O[C@@H]21
inactive: outcome [3]

CCOC(=O)[C@]12C[C@@H]3CCN(C(=O)N(C(C)=O)[C@@H]1c1ccccc1)[C@@H]32
inactive: outcome [2] | outcome [3] | outcome [1] | Potency [4]
